Shown are actives, neighbours in structure and some others; about 8.3% of the full set was active somewhere.
FMDV antiviral = blocks foot and mouth disease virus. FMDV antiviral cell-based qHTS. Potency, µM (top dose mostly 57.9 µM), inactives show at the highest dose activity change, negative = inhibition, actives largely listed as inhibitors. actives 1.2% (n = 410,000). AID 1159524; calls by dose curve; tested in HEK293T cells; further: read-out not given here; potency means the concentration at half of the fitted maximal effect; nearly all actives have a fitted effect of over 45% in size
HCMV inh = human cytomegalovirus inhibition; HFF cells, HCMV-luciferase reporter, 72 h; stronger effect = lower value; activity change, negative = inhibition, % at 57.5 µM; actives 4.5% (n = 410,000); AID 1259415; in the data active means activity change below about -60%; inconclusive means no clear call, values can overlap the other calls; inactive means above about -39%
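Luciferase read-out from HCMV-luciferase-infected HFFs (MOI 1 PFU/cell) 72 h post infection at 37C; compounds added after 16 h cell attachment; activity normalized between buffer-only basal and Salinomycin (10uM) inhibitor controls.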
LASV entry inh = Lassa virus entry inhibition; Lassa virus pseudotype entry inhibition, cell reporter; Potency, µM (series often up to 37.9 µM), inactives show top-dose activity change, negative = inhibition, actives largely listed as inhibitors; actives 1.2% (n = 300,000); AID 540256; calls by dose curve; tested in HEK293 cells; further: potency means the concentration at half of the fitted maximal effect; nearly all actives have a fitted effect of over 50% in size
Giardia FBPA inh = blocks Giardia fructose-bisphosphate aldolase activity | A8B2U2 | purified Giardia FBPA | Potency, µM (highest dose often 59.6 µM), for inactives: top-dose activity, negative = inhibition, most hits filed as inhibitors | actives 0.71% (n = 290,000); further: potency means the concentration at half of the fitted maximal effect; nearly all actives have a fitted effect of over 55% in size
Target sequence (A8B2U2 whole entry, looked up): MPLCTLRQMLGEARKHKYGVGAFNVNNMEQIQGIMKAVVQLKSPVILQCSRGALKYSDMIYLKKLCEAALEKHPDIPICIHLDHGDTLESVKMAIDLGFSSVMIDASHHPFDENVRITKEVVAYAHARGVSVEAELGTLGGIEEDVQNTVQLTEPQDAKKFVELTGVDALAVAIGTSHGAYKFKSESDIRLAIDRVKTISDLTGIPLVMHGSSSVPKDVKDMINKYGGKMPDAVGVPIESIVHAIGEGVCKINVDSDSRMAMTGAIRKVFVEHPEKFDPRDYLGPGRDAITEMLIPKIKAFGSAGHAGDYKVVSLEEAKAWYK
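Giardia FBPA (40 nM reagent) was preincubated 10 min at RT with compound (up to 57.5 uM final), then substrate plus GAPDH/TPI/NAD/arsenate coupling system with diaphorase/resazurin was added; resorufin fluorescence (525/598 nm) was read after 20 min.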
MARV entry inh = inhibitors of Marburg virus binding or cell entry. Marburg virus pseudotyped entry inhibition, cell reporter. Potency, µM (series often up to 37.8 µM), without a hit: at the highest dose activity change, negative = inhibition, usual class: inhibitors. actives 1.8% (n = 300,000); calls by dose curve; tested in HEK293 cells; further: potency means the concentration at half of the fitted maximal effect
HCV inh = blocks hepatitis C virus; Potency, µM (titrated, usually from 41.8 µM), for inactives: at the highest dose activity change, negative = inhibition, most hits filed as inhibitors; Huh7.5.1 HCVcc-Cre infection, luciferase reporter, 44 h; AID 651820; actives 3.4% (n = 340,000); further: potency means the concentration at half of the fitted maximal effect
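After 44 h co-culture of compound, cells and HCVcc-Cre (~0.5 moi), substrate is added for 15 min at room temperature and luciferase measured over 15 sec. Cells were seeded at 1,000/well and pre-cultured 4 h.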
An asterisk follows results filed as active; u = inconclusive; x = no result given; [ ] = another dose, or the depositor's remark. Unless noted, the call rests on the fitted dose curve; in most records, active means well fitted curve in the direction sought with a large enough effect; inconclusive means small, poorly fitted or top-dose-only effect, or another doubt; inactive means no such curve, though single readings can be large; an effect the other way counts as inactive or inconclusive. On the % scale 0 is the no-effect control and ±100 the full control effect.

SMILES	FMDV antiviral	HCMV inh	LASV entry inh	Giardia FBPA inh	MARV entry inh	HCV inh
COc1ccc(-c2c(C)nn(-c3ccccc3)c2N)cc1OC	24.9%	35.9	-1.4%	-2.7%	19.8%	11.0%
O=C(NCc1cc(C(F)(F)F)ccc1Cl)c1cccc2c1C(=O)c1ccc(N3CCCCC3)cc1S2(=O)=O	-7.7%	-4.4	x	x	x	23.1%
CC(C)C[C@H](NC(=O)c1nc[nH]c1C(=O)N[C@@H](CC(C)C)C(=O)OC(C)(C)C)C(=O)OCc1ccccc1	-25.1%	-101.1*	x	-5.6%	x	-24.0%[8.37 µM]
COc1ccc(-c2[nH]c(-c3ccc(O)cc3)nc2-c2ccccc2)cc1	-11.6%	-23.8	u	x	u	x
Cc1c(C(=O)NCCc2cccnc2)cnn1-c1nccc(-c2ccccc2F)n1	11.7%	x	x	x	x	x
O=C(c1cc(C(F)(F)F)cc(C(F)(F)F)c1)N1CCC[C@@]2(CCN(Cc3ccccc3)C2)C1	-4.6%	x	x	9.0%	x	x
COc1ccc(OC)c(CNC(=O)c2cc(=O)[nH]c3ccc(S(=O)(=O)N4CCCCC4C)cc23)c1 (centres undefined)	2.8%	-28.2	u	x	x	x
CCCOc1ccc(F)cc1-c1cc(C(=O)Nc2cc(OC)c(OC)c(OC)c2)[nH]n1	u	-16.2	x	x	x	x
CC(=O)OC[C@@H]1O[C@H](C/C=N\O[C@@H](C)c2cn([C@H]3COC[C@H]3O)nn2)C=C[C@@H]1OC(C)=O	x	x	x	0.5%[12.9 µM]	x	x
CCOc1ccc(NC(=O)CSc2nnc(-c3ccncc3)n2-c2ccccc2)cc1	-0.5%	-7.0	6.6%[46.1 µM]	x	x	x
c1ccc(C(c2ccccc2)N2CCN(c3nc4ccccc4n4cnnc34)CC2)cc1	28.2µM*	-99.1*	u	-4.2%	u	u
CCCCN(CCCC)C(=O)c1cn(CC)c2cc(N3CCN(C)CC3)c(F)cc2c1=O	-4.9%	-65.8*	22.5%[46.1 µM]	-10.0%	u	-13.5%
c1ccc2c(-c3ccncc3)c[nH]c2c1	-9.6%	-18.3	-4.8%	2.6%	-29.7%	7.94µM*
O=C(OCc1cccc(C(F)(F)F)c1)c1cc(S(=O)(=O)N2CCOCC2)ccc1F	u	-10.0	u	x	u	10µM*
Cn1c(NCc2c[nH]c3ccccc23)nc2ccccc21	34.4%	113.5	u	9.8%	u	-18.4%
COc1ccccc1-c1c(C)nn2c(N)c(-c3ccccc3)cnc12	-11.2%	-81.7*	-8.5%[46.1 µM]	-0.1%	u	u
CN(C)CCCCOc1ccc(F)cc1	-5.8%	-6.8	6.1%	-26.2%	0.0%[46.1 µM]	-9.5%
COc1cccc2c1NC1(C)c3ccccc3-n3nncc3CN1C2=O (centres undefined)	x	-7.8	x	x	x	x
O=C(NCc1ccccc1Cl)c1ccc2c(c1)N(Cc1ccccc1)CCS2	52.2%	-6.7	-24.0%[46.1 µM]	x	u	x
Nn1c(SCc2cccc(Oc3ccccc3)c2)nnc1C(F)(F)F	6.1%	-72.7*	0.4%	3.6%	u	14.0%
OCCN1CCN(CCCN2c3ccccc3Sc3ccc(C(F)(F)F)cc32)CC1	u	-15.7	7.3µM*	12.5%	13µM*	u
C=C(C)c1cccc(C(C)(C)NC(=O)Nc2cccnc2)c1	0.0%	-9.4	u	3.2%	u	-7.5%
COc1ccc(N(Cc2ccccc2)S(=O)(=O)c2cccc(C(=O)Nc3ccccn3)c2)cc1	4.1%	u	12.6µM*	x	u	u
COC(=O)[C@H](Cc1ccccc1)NC(=O)N1Cc2ccccc2C[C@H]1C(=O)OC	-1.0%	-17.9	x	-5.0%	x	u
O=C(c1ccc(Cl)cc1)C1CCCN(Cc2ccc3ncccc3c2)C1 (centres undefined)	u	-75.3*	x	-5.8%	u	u
SMILES	FMDV antiviral	HCMV inh	LASV entry inh	Giardia FBPA inh	MARV entry inh	HCV inh
Cc1noc(C)c1CSCC(=O)N1CCN(c2ccc([N+](=O)[O-])cc2)CC1	u	u	u	-2.5%	u	11.2µM*
Cc1cccc(N2C(=O)/C(=C/c3ccc(N4CCN(C)CC4)o3)C(=O)NC2=S)c1C	-17.2%	-64.0*	-11.7%	-22.2%	-15.5%	10.2%
COc1ccccc1/C=N/NC(=O)c1ccc(N(C)S(=O)(=O)c2ccccc2)cc1	-13.3%	-36.1	x	-10.0%	x	-15.6%
COc1ccccc1N1CCN(C(=O)CSc2nnc3n2C(C)(C)Cc2ccccc2-3)CC1	15.8µM*	-91.8*	u	12.0%	u	6.31µM*
Cc1ccc(C)c(COC(=O)c2cc(S(=O)(=O)N3CCCCC3)ccc2N2CCOCC2)c1	-26.9%	-7.7	7.08µM*	x	u	-0.4%
CNc1cncc(-c2c(OC)cccc2OC)n1	-5.1%	-103.4*	x	x	x	x
CC(C)CC(=O)Nc1ncc([N+](=O)[O-])s1	15.3%	-25.3	14.8%[46.1 µM]	-19.3%	u	6.2%
COc1ccccc1NC(=O)C1=C(C)N(c2ccccc2)C(=S)NC1c1cccc(C(F)(F)F)c1 (centres undefined)	-22.3%	-95.8*	u	-4.5%	u	u
O=c1c2ccccc2sn1-c1ccccc1	u	-82.7*	u	u	u	u
CCOC(=O)c1c(NC(C)=O)sc2c1CCC(C=O)=C2Sc1ccccc1	u	108.6	u	u	u	2.82µM*
COc1ccc(CCC(=O)N2CCN(c3ccc([N+](=O)[O-])cc3)CC2)cc1OC	u	-67.7*	1.6%[46.1 µM]	0.1%	u	31.6µM*
CCOC(=O)c1ccc(NC(=O)Nc2nncs2)cc1	u	-75.0*	x	x	x	x
CCc1nnc(NC(=O)c2ccc(S(=O)(=O)N3CCCC(C)C3)cc2)s1 (centres undefined)	0.4%	-2.1	1.8%	5.4%	8.3%[46.1 µM]	-3.2%
FC(F)Oc1ccc(C2=Nn3c(nnc3-c3ccccc3Cl)SC2)cc1OCC1CC1	0.0%	20.7	x	x	x	x
Cc1cc(Br)c2nc(-c3cccc(Br)c3)c(Cc3cccc(Cl)c3)n2c1	x	111.3	x	x	x	x

Source: PubChem BioAssay
